# Legend:
# Assay in all cases: DAPPL (digital affinity profiling via proximity ligation, sequencing); 10 mM Tris-HCl pH 7.5, 50 mM NaCl, 1 mM DTT, 4% glycerol, room temperature, 30 min; GST-TFs on glutathione beads, 16-mer random dsDNA library, 0.1% formaldehyde crosslink after washing; high values mean tight binding
# [1] = target: T1, FEV (Homo sapiens, UniProt Q99581 1-238); conditions: protein: recombinant; tags: N-terminal GST; dsDNA, one strand shown
# T1 sequence: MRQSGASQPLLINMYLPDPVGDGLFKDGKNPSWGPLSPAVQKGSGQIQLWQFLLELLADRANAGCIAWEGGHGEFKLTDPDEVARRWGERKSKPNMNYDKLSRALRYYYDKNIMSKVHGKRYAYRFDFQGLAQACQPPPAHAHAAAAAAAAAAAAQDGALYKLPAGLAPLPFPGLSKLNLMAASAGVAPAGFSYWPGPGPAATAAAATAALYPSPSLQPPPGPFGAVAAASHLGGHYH
# Summary of the method: (§1)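 Binding signal is defined as a hexamer's read frequency for one factor over its frequency for the tag-only sample. To obtain reads, GST-fused human transcription factors were expressed in yeast, captured on glutathione beads, barcoded with DNA and pooled with that sample. Pools met 200 nmole of a 16-mer random double-stranded DNA library in Tris/NaCl/DTT/glycerol buffer for 30 min at room temperature before washing, 0.1% formaldehyde crosslinking, proximity ligation (BsaI/T4 ligase, 1 h, 37 °C), PCR and Illumina NextSeq500 sequencing.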
# [2] = target: ETV5 (Homo sapiens, UniProt P41161 1-510); conditions: protein: recombinant; tags: N-terminal GST; dsDNA, one strand shown
# Chain of ETV5 (P41161 whole entry): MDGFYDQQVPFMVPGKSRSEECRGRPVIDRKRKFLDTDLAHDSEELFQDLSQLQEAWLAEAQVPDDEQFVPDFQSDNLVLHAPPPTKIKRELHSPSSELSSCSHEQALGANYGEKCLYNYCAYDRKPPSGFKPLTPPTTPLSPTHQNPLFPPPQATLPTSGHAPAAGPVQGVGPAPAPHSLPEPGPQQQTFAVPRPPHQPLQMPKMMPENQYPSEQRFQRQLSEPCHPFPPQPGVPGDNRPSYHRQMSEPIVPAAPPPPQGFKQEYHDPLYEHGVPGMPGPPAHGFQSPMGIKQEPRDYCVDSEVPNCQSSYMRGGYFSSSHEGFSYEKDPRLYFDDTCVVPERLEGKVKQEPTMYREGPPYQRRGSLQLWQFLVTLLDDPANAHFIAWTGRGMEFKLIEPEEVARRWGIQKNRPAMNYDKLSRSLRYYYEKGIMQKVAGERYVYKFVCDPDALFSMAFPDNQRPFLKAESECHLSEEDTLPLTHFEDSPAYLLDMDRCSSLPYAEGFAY
# Summary of the method: as §1
# [3] = target: HSF1 (Homo sapiens, UniProt Q00613 1-529); conditions: protein: recombinant; tags: N-terminal GST; chain copies: 3; dsDNA, one strand shown
# Chain of HSF1 (Q00613 whole entry): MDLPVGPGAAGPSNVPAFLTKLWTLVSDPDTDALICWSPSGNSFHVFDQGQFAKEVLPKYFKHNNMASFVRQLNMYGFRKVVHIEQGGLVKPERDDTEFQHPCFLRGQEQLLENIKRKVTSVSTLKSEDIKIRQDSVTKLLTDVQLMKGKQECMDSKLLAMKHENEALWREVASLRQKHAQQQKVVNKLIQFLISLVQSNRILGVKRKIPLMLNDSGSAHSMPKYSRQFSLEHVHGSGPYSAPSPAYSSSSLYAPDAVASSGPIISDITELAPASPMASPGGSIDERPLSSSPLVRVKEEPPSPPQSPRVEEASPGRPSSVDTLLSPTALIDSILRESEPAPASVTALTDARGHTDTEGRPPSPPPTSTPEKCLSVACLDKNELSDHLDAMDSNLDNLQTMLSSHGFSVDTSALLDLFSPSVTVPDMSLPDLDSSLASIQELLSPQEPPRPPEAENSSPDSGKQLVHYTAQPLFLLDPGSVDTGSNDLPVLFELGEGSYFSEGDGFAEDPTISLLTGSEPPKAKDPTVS
# Summary of the method: as §1
# [4] = target: T2, SPIC (Homo sapiens, UniProt Q8N5J4 1-248); conditions: protein: recombinant; tags: N-terminal GST; dsDNA, one strand shown
# T2 sequence: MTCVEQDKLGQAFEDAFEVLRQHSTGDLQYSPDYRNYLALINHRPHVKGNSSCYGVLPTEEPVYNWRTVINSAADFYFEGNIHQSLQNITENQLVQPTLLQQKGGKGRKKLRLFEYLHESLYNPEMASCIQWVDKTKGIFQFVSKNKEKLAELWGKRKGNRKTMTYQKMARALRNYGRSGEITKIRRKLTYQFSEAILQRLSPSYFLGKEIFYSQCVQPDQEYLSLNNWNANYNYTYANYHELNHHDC
# Summary of the method: as §1
# [5] = target: ELF4 (Homo sapiens, UniProt Q99607 1-663); conditions: protein: recombinant; tags: N-terminal GST; dsDNA, one strand shown
# Chain of ELF4 (Q99607 whole entry): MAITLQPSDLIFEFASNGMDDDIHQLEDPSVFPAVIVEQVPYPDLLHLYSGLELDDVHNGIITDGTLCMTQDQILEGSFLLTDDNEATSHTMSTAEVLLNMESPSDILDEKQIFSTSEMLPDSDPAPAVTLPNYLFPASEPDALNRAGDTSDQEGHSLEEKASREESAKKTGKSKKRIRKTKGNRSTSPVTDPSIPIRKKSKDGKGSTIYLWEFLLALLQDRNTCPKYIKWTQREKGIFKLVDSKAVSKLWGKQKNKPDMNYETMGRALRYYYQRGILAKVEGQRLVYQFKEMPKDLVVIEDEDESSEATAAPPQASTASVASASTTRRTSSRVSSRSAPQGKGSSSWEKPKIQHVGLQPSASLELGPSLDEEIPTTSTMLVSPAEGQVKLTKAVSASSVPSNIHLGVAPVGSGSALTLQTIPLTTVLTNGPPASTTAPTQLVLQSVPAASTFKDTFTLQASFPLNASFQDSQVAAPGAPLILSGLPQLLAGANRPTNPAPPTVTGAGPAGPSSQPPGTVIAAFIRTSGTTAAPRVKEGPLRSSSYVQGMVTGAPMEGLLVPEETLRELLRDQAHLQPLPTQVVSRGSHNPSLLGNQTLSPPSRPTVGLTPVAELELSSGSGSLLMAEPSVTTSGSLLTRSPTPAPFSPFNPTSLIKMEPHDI
# Summary of the method: as §1
# [6] = target: T3, ELK4 (Homo sapiens, UniProt P28324-2 1-405); conditions: protein: recombinant; tags: N-terminal GST; dsDNA, one strand shown
# T3 sequence: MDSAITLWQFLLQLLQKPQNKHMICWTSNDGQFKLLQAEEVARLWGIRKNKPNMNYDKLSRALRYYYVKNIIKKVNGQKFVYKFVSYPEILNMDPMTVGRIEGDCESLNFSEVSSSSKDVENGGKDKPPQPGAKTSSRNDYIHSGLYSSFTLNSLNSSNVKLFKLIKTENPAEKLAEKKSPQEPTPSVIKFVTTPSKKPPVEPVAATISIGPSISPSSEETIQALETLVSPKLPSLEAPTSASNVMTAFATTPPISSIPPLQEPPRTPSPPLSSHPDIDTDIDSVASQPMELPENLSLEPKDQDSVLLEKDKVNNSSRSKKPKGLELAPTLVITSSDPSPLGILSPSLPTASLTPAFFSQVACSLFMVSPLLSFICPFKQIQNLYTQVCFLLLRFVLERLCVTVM
# Summary of the method: as §1
# [7] = target: T4, ETV2 (Homo sapiens, UniProt O00321 1-342); conditions: protein: recombinant; tags: N-terminal GST; dsDNA, one strand shown
# T4 sequence: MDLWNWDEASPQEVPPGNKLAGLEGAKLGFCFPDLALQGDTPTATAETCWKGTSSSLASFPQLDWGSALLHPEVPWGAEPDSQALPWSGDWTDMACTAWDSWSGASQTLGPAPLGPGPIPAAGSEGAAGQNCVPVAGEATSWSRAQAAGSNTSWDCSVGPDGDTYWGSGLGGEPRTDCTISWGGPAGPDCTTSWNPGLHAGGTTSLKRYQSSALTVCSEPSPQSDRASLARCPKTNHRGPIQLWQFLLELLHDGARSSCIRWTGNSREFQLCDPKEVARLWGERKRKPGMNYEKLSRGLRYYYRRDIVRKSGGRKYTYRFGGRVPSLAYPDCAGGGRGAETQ
# Summary of the method: as §1
# [8] = target: T5, ELF3 (Homo sapiens, UniProt P78545 1-371); conditions: protein: recombinant; tags: N-terminal GST; dsDNA, one strand shown
# T5 sequence: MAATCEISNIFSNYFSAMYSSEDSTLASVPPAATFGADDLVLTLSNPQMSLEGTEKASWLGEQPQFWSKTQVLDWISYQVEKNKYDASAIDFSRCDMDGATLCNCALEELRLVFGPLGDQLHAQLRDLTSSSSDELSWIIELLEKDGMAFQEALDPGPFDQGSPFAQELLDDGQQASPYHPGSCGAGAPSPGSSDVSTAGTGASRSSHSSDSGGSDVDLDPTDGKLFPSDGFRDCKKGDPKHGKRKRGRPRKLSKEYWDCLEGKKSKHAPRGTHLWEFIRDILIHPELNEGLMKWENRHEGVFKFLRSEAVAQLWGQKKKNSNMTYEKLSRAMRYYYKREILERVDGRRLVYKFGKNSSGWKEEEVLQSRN
# Summary of the method: as §1
# [9] = target: CRX (Homo sapiens, UniProt O43186 1-299); conditions: protein: recombinant; tags: N-terminal GST; dsDNA, one strand shown
# Chain of CRX (O43186 whole entry): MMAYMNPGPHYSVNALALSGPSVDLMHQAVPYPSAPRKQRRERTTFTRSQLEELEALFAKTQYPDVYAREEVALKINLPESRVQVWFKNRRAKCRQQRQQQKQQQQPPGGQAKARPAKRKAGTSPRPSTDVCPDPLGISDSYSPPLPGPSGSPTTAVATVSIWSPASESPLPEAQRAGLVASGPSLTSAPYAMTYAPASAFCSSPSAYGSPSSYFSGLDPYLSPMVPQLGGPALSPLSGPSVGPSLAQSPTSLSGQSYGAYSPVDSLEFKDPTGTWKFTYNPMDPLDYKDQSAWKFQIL
# Summary of the method: as §1
# [10] = target: ETV1 (Homo sapiens, UniProt P50549 1-477); conditions: protein: recombinant; tags: N-terminal GST; dsDNA, one strand shown
# Chain of ETV1 (P50549 whole entry): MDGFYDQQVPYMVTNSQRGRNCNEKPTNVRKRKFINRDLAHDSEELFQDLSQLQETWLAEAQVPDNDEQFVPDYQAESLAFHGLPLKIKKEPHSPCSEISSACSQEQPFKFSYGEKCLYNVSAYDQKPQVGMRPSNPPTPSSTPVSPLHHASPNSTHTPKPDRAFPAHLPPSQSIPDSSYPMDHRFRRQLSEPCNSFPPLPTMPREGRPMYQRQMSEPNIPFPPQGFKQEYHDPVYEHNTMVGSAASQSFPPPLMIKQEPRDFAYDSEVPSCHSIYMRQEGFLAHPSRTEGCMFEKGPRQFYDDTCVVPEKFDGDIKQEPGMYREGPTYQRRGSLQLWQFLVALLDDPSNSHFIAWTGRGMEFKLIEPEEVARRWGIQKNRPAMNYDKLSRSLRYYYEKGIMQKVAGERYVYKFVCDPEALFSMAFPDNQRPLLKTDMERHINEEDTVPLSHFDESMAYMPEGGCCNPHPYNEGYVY
# Summary of the method: as §1
# [11] = target: T6, ERF (Homo sapiens, UniProt P50548 1-548); conditions: protein: recombinant; tags: N-terminal GST; dsDNA, one strand shown
# T6 sequence: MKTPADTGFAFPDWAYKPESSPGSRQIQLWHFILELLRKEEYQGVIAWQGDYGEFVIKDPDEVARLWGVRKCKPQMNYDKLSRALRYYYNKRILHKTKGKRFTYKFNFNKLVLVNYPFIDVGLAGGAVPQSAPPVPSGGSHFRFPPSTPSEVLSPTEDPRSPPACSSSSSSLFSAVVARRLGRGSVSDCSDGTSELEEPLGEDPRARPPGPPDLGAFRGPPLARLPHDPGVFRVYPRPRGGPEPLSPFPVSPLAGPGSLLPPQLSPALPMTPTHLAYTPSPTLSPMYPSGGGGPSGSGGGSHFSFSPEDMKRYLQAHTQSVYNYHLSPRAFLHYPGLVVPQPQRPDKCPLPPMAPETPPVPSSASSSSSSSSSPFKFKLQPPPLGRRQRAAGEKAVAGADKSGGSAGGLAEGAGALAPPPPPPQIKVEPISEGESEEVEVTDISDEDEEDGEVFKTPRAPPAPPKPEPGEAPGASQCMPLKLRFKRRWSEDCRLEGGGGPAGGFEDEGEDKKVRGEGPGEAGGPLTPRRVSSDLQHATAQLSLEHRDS
# Summary of the method: as §1
# [12] = target: T7, ETV3L (Homo sapiens, UniProt Q6ZN32 1-361); conditions: protein: recombinant; tags: N-terminal GST; dsDNA, one strand shown
# T7 sequence: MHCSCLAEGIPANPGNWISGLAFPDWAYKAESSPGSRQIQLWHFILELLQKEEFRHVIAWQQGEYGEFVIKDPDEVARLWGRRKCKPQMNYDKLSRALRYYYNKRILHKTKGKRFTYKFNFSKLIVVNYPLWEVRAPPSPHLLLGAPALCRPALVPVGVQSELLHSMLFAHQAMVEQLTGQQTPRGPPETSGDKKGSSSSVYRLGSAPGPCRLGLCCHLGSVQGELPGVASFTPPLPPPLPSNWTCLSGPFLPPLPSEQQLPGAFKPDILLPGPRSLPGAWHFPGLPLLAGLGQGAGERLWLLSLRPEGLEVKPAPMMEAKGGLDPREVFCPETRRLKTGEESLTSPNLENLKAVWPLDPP
# Summary of the method: as §1
# [13] = target: T8, ETS2 (Homo sapiens, UniProt P15036 1-469); conditions: protein: recombinant; tags: N-terminal GST; dsDNA, one strand shown
# T8 sequence: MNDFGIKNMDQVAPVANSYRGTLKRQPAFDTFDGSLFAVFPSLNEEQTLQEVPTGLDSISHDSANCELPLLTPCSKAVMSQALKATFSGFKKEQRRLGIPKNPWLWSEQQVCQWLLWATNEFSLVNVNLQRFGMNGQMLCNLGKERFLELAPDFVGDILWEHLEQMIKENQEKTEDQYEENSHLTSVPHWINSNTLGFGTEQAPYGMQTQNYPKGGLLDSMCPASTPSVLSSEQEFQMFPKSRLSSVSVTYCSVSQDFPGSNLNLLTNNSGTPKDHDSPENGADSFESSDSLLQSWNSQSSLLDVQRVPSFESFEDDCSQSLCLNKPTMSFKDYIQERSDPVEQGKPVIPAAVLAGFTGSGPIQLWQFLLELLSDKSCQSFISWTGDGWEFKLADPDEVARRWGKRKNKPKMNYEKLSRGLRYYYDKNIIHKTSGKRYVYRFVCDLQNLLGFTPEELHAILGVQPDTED
# Summary of the method: as §1
# [14] = target: T9, SPDEF (Homo sapiens, UniProt O95238 1-335); conditions: protein: recombinant; tags: N-terminal GST; dsDNA, one strand shown
# T9 sequence: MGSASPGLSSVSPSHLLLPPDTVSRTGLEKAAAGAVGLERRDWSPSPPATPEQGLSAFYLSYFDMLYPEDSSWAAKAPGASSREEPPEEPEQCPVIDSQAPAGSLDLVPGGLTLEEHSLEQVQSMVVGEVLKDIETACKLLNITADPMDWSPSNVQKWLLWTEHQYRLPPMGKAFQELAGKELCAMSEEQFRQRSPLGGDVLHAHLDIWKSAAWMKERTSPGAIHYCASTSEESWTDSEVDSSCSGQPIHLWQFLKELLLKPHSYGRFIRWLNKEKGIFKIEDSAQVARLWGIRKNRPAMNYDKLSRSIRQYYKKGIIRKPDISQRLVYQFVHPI
# Summary of the method: as §1
# [15] = target: T10, ETV7 (Homo sapiens, UniProt Q9Y603 1-341); conditions: protein: recombinant; tags: N-terminal GST; dsDNA, one strand shown
# T10 sequence: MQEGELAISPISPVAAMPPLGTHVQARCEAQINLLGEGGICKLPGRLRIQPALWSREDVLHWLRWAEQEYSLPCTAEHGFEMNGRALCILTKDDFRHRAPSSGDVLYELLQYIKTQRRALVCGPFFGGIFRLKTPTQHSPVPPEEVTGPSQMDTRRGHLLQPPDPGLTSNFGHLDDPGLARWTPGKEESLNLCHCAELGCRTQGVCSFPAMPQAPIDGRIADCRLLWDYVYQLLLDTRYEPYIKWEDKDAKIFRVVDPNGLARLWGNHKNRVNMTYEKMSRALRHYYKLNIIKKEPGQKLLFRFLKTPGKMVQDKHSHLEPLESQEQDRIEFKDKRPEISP
# Summary of the method: as §1
# [16] = target: T11, ELF5 (Homo sapiens, UniProt Q9UKW6-2 1-255); conditions: protein: recombinant; tags: N-terminal GST; dsDNA, one strand shown
# T11 sequence: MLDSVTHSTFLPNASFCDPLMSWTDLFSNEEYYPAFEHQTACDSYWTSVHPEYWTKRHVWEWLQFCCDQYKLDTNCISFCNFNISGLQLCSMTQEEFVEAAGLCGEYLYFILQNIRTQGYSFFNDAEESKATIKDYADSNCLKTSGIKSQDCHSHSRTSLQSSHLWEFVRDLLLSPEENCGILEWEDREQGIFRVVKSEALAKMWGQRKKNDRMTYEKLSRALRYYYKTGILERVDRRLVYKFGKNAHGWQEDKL
# Summary of the method: as §1
# [17] = target: T12, ETV3 (Homo sapiens, UniProt P41162-2 1-143); conditions: protein: recombinant; tags: N-terminal GST; dsDNA, one strand shown
# T12 sequence: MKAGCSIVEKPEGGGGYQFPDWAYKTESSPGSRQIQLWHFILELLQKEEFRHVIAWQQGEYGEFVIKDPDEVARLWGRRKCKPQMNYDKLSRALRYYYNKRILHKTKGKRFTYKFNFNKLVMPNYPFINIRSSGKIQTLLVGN
# Summary of the method: as §1
# [18] = target: ETV6 (Homo sapiens, UniProt P41212 1-452); conditions: protein: recombinant; tags: N-terminal GST; dsDNA, one strand shown
# Chain of ETV6 (P41212 whole entry): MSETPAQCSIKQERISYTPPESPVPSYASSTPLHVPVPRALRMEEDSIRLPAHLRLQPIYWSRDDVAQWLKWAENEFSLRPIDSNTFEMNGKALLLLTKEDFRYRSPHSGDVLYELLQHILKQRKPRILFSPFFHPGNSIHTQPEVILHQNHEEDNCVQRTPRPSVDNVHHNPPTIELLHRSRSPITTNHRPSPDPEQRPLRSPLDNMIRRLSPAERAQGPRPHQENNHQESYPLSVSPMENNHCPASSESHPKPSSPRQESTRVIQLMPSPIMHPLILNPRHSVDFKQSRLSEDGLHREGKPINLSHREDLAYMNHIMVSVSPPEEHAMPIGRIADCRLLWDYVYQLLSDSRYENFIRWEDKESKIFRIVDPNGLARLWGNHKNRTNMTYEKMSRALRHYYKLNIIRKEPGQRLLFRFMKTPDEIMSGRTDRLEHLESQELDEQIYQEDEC
# Summary of the method: as §1
sequence,measurement,setting,value
CCCACT,binding signal,[1],"1.5 fold enrichment (6-mer frequency, TF over GST control)"
same,binding signal,[2],"1.33 fold enrichment (6-mer frequency, TF over GST control)"
same,binding signal,[3],"1.07 fold enrichment (6-mer frequency, TF over GST control)"
same,binding signal,[4],"1.27 fold enrichment (6-mer frequency, TF over GST control)"
same,binding signal,[5],"1.43 fold enrichment (6-mer frequency, TF over GST control)"
same,binding signal,[6],"1.24 fold enrichment (6-mer frequency, TF over GST control)"
same,binding signal,[7],"1.37 fold enrichment (6-mer frequency, TF over GST control)"
same,binding signal,[8],"1.18 fold enrichment (6-mer frequency, TF over GST control)"
same,binding signal,[9],"1.14 fold enrichment (6-mer frequency, TF over GST control)"
same,binding signal,[10],"1.34 fold enrichment (6-mer frequency, TF over GST control)"
same,binding signal,[11],"1.42 fold enrichment (6-mer frequency, TF over GST control)"
same,binding signal,[12],"1.37 fold enrichment (6-mer frequency, TF over GST control)"
same,binding signal,[13],"1.32 fold enrichment (6-mer frequency, TF over GST control)"
same,binding signal,[14],"1.27 fold enrichment (6-mer frequency, TF over GST control)"
same,binding signal,[15],"1.28 fold enrichment (6-mer frequency, TF over GST control)"
same,binding signal,[16],"1.31 fold enrichment (6-mer frequency, TF over GST control)"
same,binding signal,[17],"1.32 fold enrichment (6-mer frequency, TF over GST control)"
same,binding signal,[18],"1.37 fold enrichment (6-mer frequency, TF over GST control)"
